# Many of the other results were omitted from the sample, so the strongest signals are more common in it than they were.
# B1: GS7807E-bfa-538-23-538 (Bacteroides fragilis) (protein)
# chain: TDSFESFNTNEAGFDNDSKKQDFNYYGIPLGIIQQGIYFNYDWGSGKNWPFQTMQNLGADLFSGYVHDFNPFNEGKNNSTYYMMDGWNGSTWDNTYGYIMPEVQKSETINEKDNIGFFGITKILKVELMHRLSDLYGPIVYTQFGSKTGSTPDTQQEAYKAFFNDLDTGIAKIREYQKANPDIESFAKFDILMPQGKRTFSEWIRFANSLRLRLAVRIAMADSKLAVAEAQKALTDEEGLLEGNDEVVAVSTSSGYTNPFGEINKAWGEVFMNANMESLLVGYEDPRMEKYFDKATGSDATSLIDYKGTYKGIRQGTGFSHKNYNGHSKSTITQQTDAVLMTPAEVWFLRAEAALRGWSSESVKDCYEKGVKASFAQWGAAGAEAYLESDRKPSDYVDAFKAANNVKAVNTLTPKWDDAAGNEDKLGRIITQKWLAMFPEGGEAWAEQRRTGYPRLFPVLVNQSEGTVDTNLGPRRLNFFVGIKTTNPEQYTQLVNALGGIDNCGTRLWWDTGRNF
# Key:
# Test in all cases: glycan array binding signal (z-score within array); higher = stronger binding
# Settings in all cases: glycan notation: IUPAC condensed, linker removed
# [1] = target: Fuc(a1-2)Gal
# In short: (§1)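 From the Consortium for Functional Glycomics database, 3228 arrays were curated, keeping only those whose protein sequence was available. Binding is given as a within-array Z-score averaged across arrays sharing a protein sequence and across linkers. Negative Z-scores can be read as non-binding.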
# [2] = target: Fuc(a1-2)Gal(b1-3)GlcNAc(b1-2)Man(a1-3)[Fuc(a1-2)Gal(b1-3)GlcNAc(b1-2)Man(a1-6)]Man(b1-4)GlcNAc(b1-4)GlcNAc
# In short: as §1
# [3] = target: Fuc(a1-2)Gal(b1-3)GlcNAc(b1-3)[Gal(b1-4)GlcNAc(b1-6)]Gal(b1-4)Glc
# In short: as §1
# [4] = target: Fuc(a1-2)Gal(b1-3)[Fuc(a1-4)]GlcNAc(b1-3)[Gal(b1-4)GlcNAc(b1-6)]Gal(b1-4)Glc
# In short: as §1
# [5] = target: Fuc(a1-2)Gal(b1-4)GlcNAc(b1-2)Man(a1-3)[Fuc(a1-2)Gal(b1-4)GlcNAc(b1-2)Man(a1-6)]Man(b1-4)GlcNAc(b1-4)[Fuc(a1-6)]GlcNAc
# In short: as §1
# [6] = target: Fuc(a1-2)Gal(b1-4)GlcNAc(b1-2)[Fuc(a1-2)Gal(b1-4)GlcNAc(b1-4)]Man(a1-3)[Fuc(a1-2)Gal(b1-4)GlcNAc(b1-2)Man(a1-6)]Man(b1-4)GlcNAc(b1-4)GlcNAc
# In short: as §1
# [7] = target: Fuc(a1-2)Gal(b1-4)[Fuc(a1-3)]GlcNAc(b1-2)[Fuc(a1-2)Gal(b1-4)[Fuc(a1-3)]GlcNAc(b1-4)]Man(a1-3)[Fuc(a1-2)Gal(b1-4)[Fuc(a1-3)]GlcNAc(b1-2)Man(a1-6)]Man(b1-4)GlcNAc(b1-4)GlcNAc
# In short: as §1
# [8] = target: Fuc(a1-2)Gal6S(b1-4)Glc
# In short: as §1
# [9] = target: Fuc(a1-2)Gal6S(b1-4)Glc6S
# In short: as §1
# [10] = target: Gal(a1-3)Gal(b1-3)[Fuc(a1-4)]GlcNAc(b1-2)Man(a1-3)[Gal(a1-3)Gal(b1-3)[Fuc(a1-4)]GlcNAc(b1-2)Man(a1-6)]Man(b1-4)GlcNAc(b1-4)GlcNAc
# In short: as §1
# [11] = target: Gal(a1-3)Gal(b1-4)GlcNAc(b1-6)GalNAc
# In short: as §1
# [12] = target: Gal(a1-4)Gal(b1-4)GlcNAc
# In short: as §1
# [13] = target: Gal(a1-6)Glc
# In short: as §1
# [14] = target: Gal(b1-3)GalNAc(b1-3)Gal(a1-4)Gal(b1-4)Glc
# In short: as §1
# [15] = target: Gal(b1-3)GlcNAc(b1-3)Gal(b1-3)GlcNAc
# In short: as §1
# [16] = target: Gal(b1-3)GlcNAc(b1-3)Gal(b1-4)[Fuc(a1-3)]GlcNAc
# In short: as §1
# [17] = target: Gal(b1-3)GlcNAc(b1-3)Gal(b1-4)[Fuc(a1-3)]GlcNAc(b1-6)[Gal(b1-3)GlcNAc(b1-3)]Gal(b1-4)Glc
# In short: as §1
# [18] = target: Gal(b1-4)Gal
# In short: as §1
# [19] = target: Gal(b1-4)GlcNAc(b1-2)[Gal(b1-4)GlcNAc(b1-4)]Man(a1-3)[Gal(b1-4)GlcNAc(b1-2)Man(a1-6)]Man(b1-4)GlcNAc(b1-4)GlcNAc
# In short: as §1
# [20] = target: Gal(b1-4)GlcNAc(b1-3)Gal(b1-3)GlcNAc
# In short: as §1
# [21] = target: Gal(b1-4)GlcNAc(b1-3)Gal(b1-4)GlcNAc(b1-3)Gal(b1-4)GlcNAc(b1-2)[Gal(b1-4)GlcNAc(b1-3)Gal(b1-4)GlcNAc(b1-3)Gal(b1-4)GlcNAc(b1-6)]Man(a1-6)[Gal(b1-4)GlcNAc(b1-3)Gal(b1-4)GlcNAc(b1-3)Gal(b1-4)GlcNAc(b1-2)Man(a1-3)]Man(b1-4)GlcNAc(b1-4)[Fuc(a1-6)]GlcNAc
# In short: as §1
# [22] = target: Gal(b1-4)GlcNAc(b1-3)Gal(b1-4)GlcNAc(b1-3)Gal(b1-4)GlcNAc(b1-3)Gal(b1-4)GlcNAc(b1-3)Gal(b1-4)GlcNAc(b1-2)[Gal(b1-4)GlcNAc(b1-3)Gal(b1-4)GlcNAc(b1-3)Gal(b1-4)GlcNAc(b1-3)Gal(b1-4)GlcNAc(b1-3)Gal(b1-4)GlcNAc(b1-6)]Man(a1-6)[Gal(b1-4)GlcNAc(b1-3)Gal(b1-4)GlcNAc(b1-3)Gal(b1-4)GlcNAc(b1-3)Gal(b1-4)GlcNAc(b1-3)Gal(b1-4)GlcNAc(b1-2)Man(a1-3)]Man(b1-4)GlcNAc(b1-4)[Fuc(a1-6)]GlcNAc
# In short: as §1
# [23] = target: Gal(b1-4)GlcNAc(b1-3)Gal(b1-4)GlcNAc(b1-6)[Gal(b1-3)]GalNAc
# In short: as §1
# [24] = target: Gal(b1-4)GlcNAc(b1-3)Gal(b1-4)[Fuc(a1-3)]GlcNAc(b1-3)Gal(b1-4)[Fuc(a1-3)]GlcNAc
# In short: as §1
# [25] = target: Gal3S(b1-4)[Fuc(a1-3)]GlcNAc6S
# In short: as §1
# [26] = target: Gal3S4S(b1-4)GlcNAc
# In short: as §1
# [27] = target: Gal4S(b1-4)GlcNAc
# In short: as §1
# [28] = target: GalNAc(b1-3)Gal(a1-4)Gal(b1-4)GlcNAc
# In short: as §1
# [29] = target: GalNAc3S(b1-4)[Fuc(a1-3)]GlcNAc
# In short: as §1
# [30] = target: GalNAc4S6S(b1-4)GlcNAc
# In short: as §1
binder,measurement,setting,value
B1,glycan array binding signal (z-score),[1],-0.69
same,glycan array binding signal (z-score),[2],3.42
same,glycan array binding signal (z-score),[3],1.03
same,glycan array binding signal (z-score),[4],-0.553
same,glycan array binding signal (z-score),[5],-0.382
same,glycan array binding signal (z-score),[6],0.002
same,glycan array binding signal (z-score),[7],0.988
same,glycan array binding signal (z-score),[8],-0.644
same,glycan array binding signal (z-score),[9],-0.639
same,glycan array binding signal (z-score),[10],10.5
same,glycan array binding signal (z-score),[11],0.296
same,glycan array binding signal (z-score),[12],0.333
same,glycan array binding signal (z-score),[13],-0.29
same,glycan array binding signal (z-score),[14],0.143
same,glycan array binding signal (z-score),[15],0.812
same,glycan array binding signal (z-score),[16],-0.465
same,glycan array binding signal (z-score),[17],-0.627
same,glycan array binding signal (z-score),[18],-0.624
same,glycan array binding signal (z-score),[19],3.32
same,glycan array binding signal (z-score),[20],-0.306
same,glycan array binding signal (z-score),[21],4.56
same,glycan array binding signal (z-score),[22],0.867
same,glycan array binding signal (z-score),[23],4.07
same,glycan array binding signal (z-score),[24],0.531
same,glycan array binding signal (z-score),[25],-0.155
same,glycan array binding signal (z-score),[26],-0.693
same,glycan array binding signal (z-score),[27],-0.708
same,glycan array binding signal (z-score),[28],-0.246
same,glycan array binding signal (z-score),[29],3.75
same,glycan array binding signal (z-score),[30],-0.65
